{
  "source": "paper PMC4336329",
  "about": "(PLoS ONE, 2015)",
  "note": "About 14,000 (4.5%) of roughly 310,000 compounds showed an effect of 50% or more. Effects have a minus sign here. This excerpt belongs to a sample that is enriched for strong results.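 Further: peak tail current of the secondary pulse compared with the same well before compound.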",
  "data": [
    {"molecular_target": "human ether-à-go-go-related gene (hERG) potassium channel (human, UniProt Q12809)", "sequence (Q12809 whole entry, looked up)": "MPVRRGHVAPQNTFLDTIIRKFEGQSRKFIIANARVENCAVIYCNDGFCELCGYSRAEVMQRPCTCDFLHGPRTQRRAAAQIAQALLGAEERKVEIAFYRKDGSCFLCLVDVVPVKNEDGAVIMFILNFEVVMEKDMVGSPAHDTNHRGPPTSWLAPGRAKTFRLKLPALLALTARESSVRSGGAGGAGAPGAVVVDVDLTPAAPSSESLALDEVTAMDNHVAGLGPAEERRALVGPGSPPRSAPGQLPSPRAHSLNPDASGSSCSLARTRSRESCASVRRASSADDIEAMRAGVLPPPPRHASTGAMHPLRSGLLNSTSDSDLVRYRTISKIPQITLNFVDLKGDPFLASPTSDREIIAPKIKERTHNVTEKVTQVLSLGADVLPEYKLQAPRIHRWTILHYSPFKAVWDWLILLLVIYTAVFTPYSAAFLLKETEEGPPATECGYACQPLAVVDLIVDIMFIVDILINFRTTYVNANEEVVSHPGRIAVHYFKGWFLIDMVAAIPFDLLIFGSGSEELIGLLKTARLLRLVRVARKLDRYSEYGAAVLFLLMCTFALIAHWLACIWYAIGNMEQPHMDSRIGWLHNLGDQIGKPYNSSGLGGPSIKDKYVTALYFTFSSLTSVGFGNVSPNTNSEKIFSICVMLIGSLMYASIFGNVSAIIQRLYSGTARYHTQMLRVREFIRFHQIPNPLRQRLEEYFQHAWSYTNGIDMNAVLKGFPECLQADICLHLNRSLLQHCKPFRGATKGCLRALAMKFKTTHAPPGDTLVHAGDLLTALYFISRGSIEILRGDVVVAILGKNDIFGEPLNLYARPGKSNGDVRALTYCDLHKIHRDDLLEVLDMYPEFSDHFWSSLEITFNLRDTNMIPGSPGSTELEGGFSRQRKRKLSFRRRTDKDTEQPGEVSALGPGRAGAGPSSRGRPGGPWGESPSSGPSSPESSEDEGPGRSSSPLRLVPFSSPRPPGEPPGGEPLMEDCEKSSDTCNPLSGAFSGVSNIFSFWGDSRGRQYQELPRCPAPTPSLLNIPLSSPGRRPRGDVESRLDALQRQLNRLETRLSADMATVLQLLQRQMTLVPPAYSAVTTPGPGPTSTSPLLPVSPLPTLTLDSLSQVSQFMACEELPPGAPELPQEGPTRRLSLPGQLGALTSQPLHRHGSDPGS", "test": "primary screen, population patch clamp on CHO cells stably expressing hERG; higher = less effect of the substance", "units": {"hERG current change (%, negative = inhibition) at 10uM": "%"}, "values": [
      {"smiles": "O=C(Nc1cccc(Cl)c1)C1CCN(C(=O)c2cccs2)CC1", "hERG current change (%, negative = inhibition) at 10uM": -16.8},
      {"smiles": "COc1ccc(C)cc1NC(=O)CCCN1C(=O)C(c2ccccc2)Oc2cccnc21", "note": "(stereo not drawn)", "hERG current change (%, negative = inhibition) at 10uM": 2.21},
      {"smiles": "C/C(CC(=O)NCc1ccco1)=N\\NC(=O)COc1ccc(Cl)cc1Cl", "hERG current change (%, negative = inhibition) at 10uM": -65.6},
      {"smiles": "O=S(=O)(c1cccc(Br)c1)N1CCN(c2ccnc3cc(Cl)ccc23)CC1", "hERG current change (%, negative = inhibition) at 10uM": 8.43},
      {"smiles": "Cc1ccc(C(CNC(=O)Nc2ccccc2)N2CCN(C)CC2)cc1", "note": "(stereo not drawn)", "hERG current change (%, negative = inhibition) at 10uM": -28.9},
      {"smiles": "CCN1CCN(c2cc(C)c3cc(NC(=O)Cc4ccc(OC)c(OC)c4)ccc3n2)CC1", "hERG current change (%, negative = inhibition) at 10uM": -10.5},
      {"smiles": "Cc1cc(C(=O)N2CCCC(N3CCN(c4cccc(C(F)(F)F)c4)CC3)C2)c(C)o1", "note": "(stereo not drawn)", "hERG current change (%, negative = inhibition) at 10uM": -23.2},
      {"smiles": "O=C(CCC1CCCCC1)N1CCN(Cc2ccc3c(c2)OCO3)CC1", "hERG current change (%, negative = inhibition) at 10uM": -67.2},
      {"smiles": "Cc1ccc(NC(=O)COc2ccc(-n3ccnc3)cc2)cc1Cl", "hERG current change (%, negative = inhibition) at 10uM": -33.6},
      {"smiles": "CCn1cc(C(=O)NCCC(C)C)c(=O)c2cc(S(=O)(=O)N3CCCCC3)ccc21", "hERG current change (%, negative = inhibition) at 10uM": -7.53},
      {"smiles": "O=C(Nc1ccncc1)c1cc(S(=O)(=O)N2CCCCC2)ccc1Cl", "hERG current change (%, negative = inhibition) at 10uM": -56.2},
      {"smiles": "Cc1ccc2c(c1)C1CN(C)CCC1N2C(=O)c1ccco1", "note": "(stereo not drawn)", "hERG current change (%, negative = inhibition) at 10uM": -7.26},
      {"smiles": "COc1ccc(-n2cc(-c3ccc(OC)c(OC)c3)[nH]c2=S)cc1", "hERG current change (%, negative = inhibition) at 10uM": 6.1},
      {"smiles": "COc1ccc(OC)c(N=c2oc3cc(O)ccc3cc2C(N)=O)c1", "hERG current change (%, negative = inhibition) at 10uM": 3.97},
      {"smiles": "CCOC(=O)N1CCC(NC(=O)Cc2ccccc2)CC1", "hERG current change (%, negative = inhibition) at 10uM": 15.6},
      {"smiles": "CCC(C)(C)n1nnnc1C(c1ccc(C)cc1)N1CCN(Cc2ccc3c(c2)OCO3)CC1", "note": "(stereo not drawn)", "hERG current change (%, negative = inhibition) at 10uM": -50.3},
      {"smiles": "CCOC(=O)C1=C(CS(=O)(=O)c2ccccc2)NC(=O)NC1c1ccccc1OCC", "note": "(stereo not drawn)", "hERG current change (%, negative = inhibition) at 10uM": -4.89},
      {"smiles": "CNC(=O)/C(C#N)=C/c1c(N2CCCCCC2)nc2ccccn2c1=O", "hERG current change (%, negative = inhibition) at 10uM": 10.2},
      {"smiles": "C/C(=N/NC(=O)CNC(=O)c1ccco1)c1ccc(Cl)cc1", "hERG current change (%, negative = inhibition) at 10uM": -1.47},
      {"smiles": "Cc1ccc(S(=O)(=O)Nc2c(C)nn(C)c2C)cc1", "hERG current change (%, negative = inhibition) at 10uM": -4.07},
      {"smiles": "CCc1ccc(C(=O)NNC(=O)C2CSC3(C)CCC(=O)N23)cc1", "note": "(stereo not drawn)", "hERG current change (%, negative = inhibition) at 10uM": -6.99},
      {"smiles": "CCOC(=O)C1CCCN(c2c(N3CCN(c4ccccn4)CC3)c(=O)c2=O)C1", "note": "(stereo not drawn)", "hERG current change (%, negative = inhibition) at 10uM": -55.5},
      {"smiles": "COc1cccc(C2CCCN2Cc2nc(-c3sccc3C)oc2C)c1", "note": "(stereo not drawn)", "hERG current change (%, negative = inhibition) at 10uM": 20.6},
      {"smiles": "O=S(=O)(O)c1ccc(N=NNc2ccc(Br)cc2)cc1", "hERG current change (%, negative = inhibition) at 10uM": 30.7},
      {"smiles": "COc1cc(OC)cc(C(=O)N2CCC(n3c(C)nc4cc(F)ccc43)CC2)c1", "hERG current change (%, negative = inhibition) at 10uM": -59},
      {"smiles": "CCCC1C(=O)Nc2ccccc2N1C(=O)c1cccc(C)c1", "note": "(stereo not drawn)", "hERG current change (%, negative = inhibition) at 10uM": 2.13},
      {"smiles": "O=C(O)Cn1ccnc1", "hERG current change (%, negative = inhibition) at 10uM": 4.81},
      {"smiles": "Cc1cccc(CN2CCc3c(OCC(=O)NCc4ccco4)cccc3C2=O)c1", "hERG current change (%, negative = inhibition) at 10uM": -51.2},
      {"smiles": "COc1cc(NC(=O)c2ccc(N)nc2)cc(C(=O)Nc2cccc(C(F)(F)F)c2)c1", "hERG current change (%, negative = inhibition) at 10uM": -5.66},
      {"smiles": "O=C(NN1C(=O)CSC1=S)C(=O)NN1C(=O)CSC1=S", "hERG current change (%, negative = inhibition) at 10uM": 25.3},
      {"smiles": "CCC(=O)N1CCc2cc(S(=O)(=O)CCC(=O)N3CCN(c4ccccc4)CC3)ccc21", "hERG current change (%, negative = inhibition) at 10uM": 3.15},
      {"smiles": "C=CCc1ccc(OCC(O)CN2CCC(Cc3ccccc3)CC2)c(OC)c1.Cl", "note": "(stereo not drawn)", "hERG current change (%, negative = inhibition) at 10uM": -77.5},
      {"smiles": "CCOC(=O)C1CCCN(CCSc2ccc(C)cc2)C1.Cl", "note": "(stereo not drawn)", "hERG current change (%, negative = inhibition) at 10uM": -28.3},
      {"smiles": "CC1CCCC(C)N1C(=O)CSc1nnnn1Cc1ccccc1", "note": "(stereo not drawn)", "hERG current change (%, negative = inhibition) at 10uM": -3.54},
      {"smiles": "CCc1ccc(Nc2ccc(C(N)=O)cc2[N+](=O)[O-])cc1", "hERG current change (%, negative = inhibition) at 10uM": 8.56},
      {"smiles": "CCOC(=O)C1(Cc2ccccc2)CCCN(C(=O)C=C(C)C)C1", "note": "(stereo not drawn)", "hERG current change (%, negative = inhibition) at 10uM": 13.2},
      {"smiles": "CCCCNC(=O)c1cc2ccccc2s1", "hERG current change (%, negative = inhibition) at 10uM": 10.8},
      {"smiles": "CCOC(=O)c1[nH]c(C)c(C(=O)OCCN2C(=O)c3ccccc3C2=O)c1C", "hERG current change (%, negative = inhibition) at 10uM": -1.16},
      {"smiles": "CCn1c(Cc2ccccc2)nnc1SCC(=O)Nc1nc(C)c(C)s1", "hERG current change (%, negative = inhibition) at 10uM": 9.3},
      {"smiles": "CC1CC(C)CN(CCCNC(=O)c2ccc3nc(N4CCOCC4)sc3c2)C1", "note": "(stereo not drawn)", "hERG current change (%, negative = inhibition) at 10uM": -19.5},
      {"smiles": "COc1ccc(NC(=O)C2=CC(c3ccc(OC)c(OC)c3)=NS(=O)(=O)N2C)cc1", "hERG current change (%, negative = inhibition) at 10uM": -4},
      {"smiles": "Cc1oc2cc3oc(=O)c(CCC(=O)NCCCn4ccnc4)c(C)c3cc2c1C", "hERG current change (%, negative = inhibition) at 10uM": -41.7},
      {"smiles": "COC(=O)c1sc2nc3c(c(-c4cccs4)c2c1N)CCCC3", "hERG current change (%, negative = inhibition) at 10uM": 9.57},
      {"smiles": "COc1ccc(-c2nnc(OCc3ccccc3)c3ccccc23)cc1", "hERG current change (%, negative = inhibition) at 10uM": 1.82},
      {"smiles": "Cc1ccc(NC(=O)C(CC(C)C)NC(=O)C2CCC(C)CC2)nc1", "note": "(stereo not drawn)", "hERG current change (%, negative = inhibition) at 10uM": -6.68},
      {"smiles": "CN1CCN(C2=C(NS(=O)(=O)c3ccccc3)C(=O)c3ccccc3C2=O)CC1", "hERG current change (%, negative = inhibition) at 10uM": 2.75},
      {"smiles": "O=C(C1=C[C@H](c2ccccc2)C[C@H](OCCCCO)O1)N1CCN(Cc2ccccc2)CC1", "hERG current change (%, negative = inhibition) at 10uM": -38.9},
      {"smiles": "CCCCn1c2c(c(=O)n(C)c1=O)C(c1ccc(OC)cc1)N1CCCCCC1=N2", "note": "(stereo not drawn)", "hERG current change (%, negative = inhibition) at 10uM": -21.9},
      {"smiles": "CCOC(=O)c1[nH]c(C)c(C(=O)OCC(=O)N2c3ccccc3CC2C)c1C", "note": "(stereo not drawn)", "hERG current change (%, negative = inhibition) at 10uM": -0.0968},
      {"smiles": "Cc1ccc(CS(=O)Cc2ccc(C(=O)NC3CCCCC3)o2)cc1", "note": "(stereo not drawn)", "hERG current change (%, negative = inhibition) at 10uM": 2.31},
      {"smiles": "CCN1CCN(c2ncnc3scc(-c4ccc(C)cc4)c23)CC1", "hERG current change (%, negative = inhibition) at 10uM": -22.5},
      {"smiles": "O=C(NNc1ncnc2c1cnn2-c1ccc(F)cc1)c1cccs1", "hERG current change (%, negative = inhibition) at 10uM": 6.55},
      {"smiles": "COCCNS(=O)(=O)c1cc(-c2nn(C)c(=O)c3ccccc23)ccc1C", "hERG current change (%, negative = inhibition) at 10uM": -28.9},
      {"smiles": "O=C(C1CCN(Cc2cn[nH]c2-c2ccc(F)cc2F)CC1)N1CCOCC1", "hERG current change (%, negative = inhibition) at 10uM": 8.72}
    ]}
  ]
}
